FLuc inh-1: inhibitors of firefly (Photinus pyralis) luciferase; P08659; purified P. pyralis luciferase, luminescence, biochemical; Potency, µM (highest dose often 115 µM), actives largely listed as inhibitors; 2.5% of 76,000 active; AID 1347043; further: on the % scale 0 is the no-effect control and ±100 the full control effect; nearly all actives have a fitted effect of over 65% in size
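Biochemical qHTS: compound (6-point titration) added to 10uM D-luciferin plus 10uM ATP in Tris acetate pH 7.5 buffer with Mg, Tween-20 and BSA, then purified enzyme at 10nM; light output imaged.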
NPR1 antag: human Npr1 receptor antagonism. Potency, µM (series often up to 46.3 µM), for the others: at the highest dose activity change, negative = inhibition, actives largely listed as inhibitors. 1.6% of 76,000 active. HEK293 hNpr1 GloSensor cGMP, ANP-stimulated luminescence. P16066. AID 1347048; calls by dose curve; further: on the % scale 0 is the no-effect control and ±100 the full control effect; nearly all actives have a fitted effect of over 60% in size
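Compound pre-incubated 30 min at room temperature on GloSensor-loaded HEK293 cells stably carrying hNpr1 and the pGS-40F cGMP biosensor. Stimulation uses hNppA at 0.1 nM final; luminescence is taken at baseline and 20 min post-agonist.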
HEK cytotox: kills HEK 293 cells; HEK 293 viability, ATP luminescence (CellTiter-Glo), 48-72 h; 6.6% of 94,000 active; Potency, µM (doses to about 115 µM), for inactives: at the highest dose activity change, negative = cytotoxicity, hits mostly inhibitors; AID 1345083; further: on the % scale 0 is the no-effect control and ±100 the full control effect; nearly all actives have a fitted effect of over 60% in size
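Luminescence from cellular ATP, measured with CellTiter-Glo, indicates HEK 293 viability. Cells plated at 250 cells/well are treated with compound for 48 or 72 hr at 37 degree Celsius before reagent addition.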
3T3 cytotox: cytotoxic compounds in NIH 3T3 cells; 4.3% of 94,000 active; Potency, µM (highest dose often 96.7 µM), without a hit: at the highest dose activity change, negative = cytotoxicity, usual class: inhibitors; AID 1345082; NIH 3T3 viability, CellTiter-Glo ATP luminescence, 48-72 h; further: on the % scale 0 is the no-effect control and ±100 the full control effect; nearly all actives have a fitted effect of over 55% in size
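Cytotoxicity is measured as loss of cellular ATP: NIH 3T3 cells (400/well) are exposed to compound for 48 or 72 hr at 37 °C, then CellTiter-Glo luminescence is imaged after 10 min at room temperature.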
FLuc SDR no ATP: stabilizes firefly luciferase without ATP | shares compounds with FLuc inh-1 | Purified FLuc-C-HiBiT, Nano-Glo HiBiT luminescence, no ATP | Potency, µM (series often up to 32.7 µM), for the others: top-dose activation (signal gain), hits mostly activators | 7.8% of 1,300 active; further: nearly all actives have a fitted effect of over 55% in size
FLuc SDR ATP: binders stabilizing firefly luciferase, plus ATP; shares compounds with FLuc inh-1; 8.7% of 1,300 active; Potency, µM (highest dose often 32.7 µM), for the others: top-dose activation (gain of signal), usual class: activators; purified FLuc-C-HiBiT + ATP, HiBiT complementation luminescence;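 further: signal reports ligand binding via conformational change of the enzyme rather than luciferase catalysis; % of control where 0% means no effect; nearly all actives have a fitted effect of over 55% in size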
FLuc inh-2: firefly luciferase enzyme inhibition; shares compounds with FLuc inh-1; purified FLuc-C-HiBiT enzyme, luciferin luminescence; Potency, µM (top dose mostly 32.7 µM), without a hit: top-dose activity change, negative = inhibition, hits mostly inhibitors; 42% of 1,300 active; AID 1963320; further: on the % scale 0 is the no-effect control and ±100 the full control effect; nearly all actives have a fitted effect of over 70% in size
The depositor's hits bear a star; i = inactive; ? = inconclusive; . = no result given; [ ] = remark or other dose. The list is not random: actives were taken first. Their share in the collection is about 11%. Unless noted, the call rests on the fitted dose curve; in most records, active means well fitted curve in the direction sought with a large enough effect; inconclusive means small, poorly fitted or top-dose-only effect, or another doubt; inactive means no such curve, though single readings can be large; an effect the other way counts as inactive or inconclusive. Potency means the concentration at half of the fitted maximal effect.

SMILES | FLuc inh-1 | NPR1 antag | HEK cytotox | 3T3 cytotox | FLuc SDR no ATP | FLuc SDR ATP | FLuc inh-2
O=C(COc1ccccc1)c1ccc2c(c1)N(CCCC(=O)N1CCCC1)C(=O)CO2 | i | -10% | ? | -23% | . | . | .
OCC1CN(C2CCC2)CC12CCN(Cc1cc(F)c(F)c(F)c1)CC2 (centres undefined) | i | -19% | ? | ? | . | . | .
CN(Cc1ccccc1)C(=O)[C@H]1C[C@@H](O)[C@H](O)[C@@H]2N=C(Nc3ccc(-n4cccn4)cc3)S[C@@H]21 | 13µM* | 6% | ? | -27% | 9% | ? | ?
Cc1c(C(=O)Nc2ccc(C(=O)O)cc2)nnn1-c1ccccc1 | . | . | . | . | 7µM* | 0.078µM* | 0.078µM*
O=C(NCc1cccnc1)[C@@H]1C[C@@H](c2ccc(F)cc2)N(CCOc2ccccc2)C1 | i | -18%[70.6 µM] | ? | ? | . | . | .
O=C(NCc1cccnc1)c1cc(-c2ccc(F)cc2)c2nncn2n1 | . | . | i | -2% | . | . | .
COc1cc(OC)cc(C(=O)Nc2ccc(-c3nc4ccccc4s3)c(C)c2)c1 | . | . | . | . | 13% | 10% | 1%
CCOCC1(C)COc2ccc(C(=O)NCc3cc(OC)cc(OC)c3)cc2N1 (centres undefined) | i | -22%[70.6 µM] | ? | -9%[138 µM] | . | . | .
Cn1ncc2c(C(=O)NCc3cccc(Cl)c3)cc(-c3ccccc3)nc21 | . | . | -20% | -25% | . | . | .
CN(CCO)c1ccc(-c2nc(CCCc3ccccc3)no2)cn1 | 6.3µM* | 0% | ? | -29% | 15% | 14% | ?
COc1ccc(-c2cc3c(=O)n(CCNC(=O)c4ccco4)ccn3n2)cc1 | 7.9µM* | -16% | ? | ? | ? | ? | 9.9µM*
O=C1NC2(CN(C(=O)c3ccc(C(F)(F)F)cc3)C2)Oc2ccccc21 | i | 0% | ? | -21% | . | . | .
O=C(NCCn1cccc1-c1nc(-c2ccc3c(c2)OCO3)no1)c1ccc(Cl)cc1 | 14µM* | -22% | ? | -26% | 13% | 12% | ?
CCc1ccc(C2=CC(c3cccc(C)c3)n3c(nc4ccccc43)N2)cc1 (centres undefined) | . | . | . | . | 11µM* | ? | 0.88µM*
COc1ccc2cc(C3CN(C(=O)c4cccc(CO)c4)CCO3)ccc2c1 (centres undefined) | 0.56µM* | 10µM* | 28µM* | ? | ? | ? | 2.5µM*
C=CCCC(=O)N1CCOc2c(O)cc(-c3nc4ccccc4s3)cc2C1 | ? | -26% | 50µM* | ? | 12% | 9% | -17%
CCOc1ccccc1NC(=O)N1CC(N(CC)C2CCOCC2)C1 | . | . | 3% | -1% | . | . | .
Cc1ccc(C(=O)N2CCC3(CCC(=O)N(CC4CC4)CC3)CC2)cc1F | i | -13% | ? | ? | . | . | .
COc1cccc(-c2nc(-c3ccc(C(=O)O)cc3)no2)c1 | . | . | . | . | ? | 0.88µM* | 0.79µM*
Oc1cc(-c2nc3ccccc3s2)cc2c1OCCN(Cc1cn[nH]c1-c1ccc(Cl)cc1)C2 | . | . | . | . | 13% | 8% | -1%
CCC(=O)Nc1cnc(-c2ccc(C)cc2)nc1 | 3.2µM* | ? | 11% | 2% | ? | ? | 8.8µM*
Fc1ccc2nc([C@H]3CCN(Cc4ccccc4F)C3)[nH]c2c1 | 3.2µM* | ? | ? | 79µM* | 27%[49.3 µM] | 18%[49.3 µM] | 14µM*
CC(=O)NCCC1CCN(C(=O)Nc2ccc(C)cc2)CC1 | 8.9µM* | -21% | 10% | 3% | ? | ? | ?
CN1CCC2(C1)CN(CC1CC1)c1ccc(C(=O)NCC3CC3)cc12 (centres undefined) | i | -6%[70.6 µM] | ? | ? | . | . | .
Cc1ccc2nc(-c3ccc(NC(=O)COc4ccc(Br)cc4Br)cc3)sc2c1 | . | . | . | . | ? | ? | 3.5µM*
COc1ccccc1-c1ccc2ncc(Nc3ccc(CCO)cc3)n2n1 | ? | 5%[70.6 µM] | ? | ? | . | . | .
Cc1nc(NC(=O)C2CC(=O)N(c3n[nH]c4cccc(F)c34)C2)sc1C (centres undefined) | i | 2% | ? | -9% | . | . | .
